“And” between values parts separate entries of the source, which are not always exact repeats. Equal values may be shown once. The panel holds about 83,000 compounds, 20% with a hit somewhere; the sample as a whole holds those more often.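 In brief: 96-well plates, 48 h treatment, single concentration, percent growth endpoint.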 Values without a mark were called inactive. The source made the active and inactive calls. How the source made its calls: active means growth percent below 10; inactive means the rest.
test system: MDA-MB-468 breast; experiment: NCI-60 one-dose screen, 48 h (100 = growth as untreated, 0 = no growth, -100 = all killed); settings: 10 µM unless noted

Compound | growth
Nc1ncnc2c1N=C(c1ccc(F)cc1)CC(c1cccc(Nc3ccnc4cc(Cl)ccc34)c1)N2 (stereo not given) | 74.1%
O=C(O)c1cc2ccccc2cc1Nc1ccccc1 | 102%
Cc1cc(=O)oc2cc(OCc3nn4c(Nc5nc6ccccc6s5)c(-c5ccccc5)nc4s3)ccc12 | 89.9%
O=C1/C(=C/c2ccccc2[N+](=O)[O-])COc2ccc(O)cc21 | -9.15% (active)
Nc1nc(Cl)c2[nH]cnc2n1 | 94.7%
CC1(CO)CCCC12OCCO2 (stereo not given) | 102%
CC(=O)Oc1ccc(C(OC(C)=O)OC(C)=O)cc1 | 109%
CC(=O)Oc1cc(C(=O)O)cc(OC(C)=O)c1OC(C)=O | 98.6% and 108%
Cc1ccc(/C=C/C(=O)c2ccc(NC(=O)CSc3nc4c([nH]3)c(=O)n(C)c(=O)n4C)cc2)c(C)c1 | 34.1%
O=C(Oc1c(Cl)c(Cl)c(Cl)c(Cl)c1Cl)C1CCCN1C(=O)OCc1ccccc1 (stereo not given) | 11.9%
CC(C)(C)c1ccc(OC(=O)Nc2ccccc2)cc1 | 112%
c1ccc(-c2nc(N3CCOCC3)c3c4c(sc3n2)CCCCCC4)nc1 | 57.4%
O=C(CCc1nnc(CN(c2ccccc2)c2ccccc2)o1)c1nc2ccccc2[nH]1 | 89.1%
COc1ccc(-c2nc3sccn3c2-c2ccnc(NCCCNS(=O)(=O)c3ccc(F)cc3)n2)cc1 | 6.78% (active)
O=C(CN1CCCCC1)Nc1nc(-c2cc3ccccc3oc2=O)cs1 | 96.3%
Cc1ccccc1NC(=O)c1sc2nc(C)c(C(=O)/C=C/c3ccccc3)cc2c1N | 9.61% (active)
CC1CC(C)S(=O)(=O)C1 (stereo not given) | 112%
Fc1ccc(-c2cn3c(-c4c[nH]c5ccc(Br)cc45)csc3n2)cc1 | 74.9%
O=C1/C(=C/c2ccc(Cl)cc2)CN(Cc2cn(CCNc3ccnc4cc(Cl)ccc34)nn2)C/C1=C\c1ccc(Cl)cc1 | -76.2% (active)
Nc1ccc(-n2c(=O)oc3ccc(Cl)cc3c2=O)c(Cl)c1 | -6.87% (active)

Compound | growth
NCCNc1ccc2cc(-c3nc4ccccc4[nH]3)c(=O)oc2c1 | 94.9%
CCOC(=O)c1c(C)nc2c(c1N)CC(=O)N2CCc1ccccc1 | 44%
CC[C@]12C=CCN3CC[C@@]4(c5ccc(OC)cc5N(C)[C@H]4[C@@](O)(C(=O)OC)[C@@H]1OC(=O)CCC(=O)N[C@H](Cc1c[nH]c4ccccc14)C(=O)OC)[C@@H]32 | -42.6% [100 µM] (active)
Cc1cc2nc3c(=O)[nH]c(=O)nc-3n(CC=O)c2cc1C | 95.8%
COc1ccc(C(=O)C(CN(C)C)c2ccccc2)cc1 (stereo not given) | -58.5% (active)
N#Cc1c(-c2ccc(Cl)cc2)nc(NN=Cc2cccc(O)c2)nc1N1CCOCC1 | 87.4%
CN(C)c1ccc(N)c2ccccc12 | 57.8%
O=C(C[C@]1(O)C(=O)Nc2ccccc21)c1cccc(C(F)(F)F)c1 | 83.9%
O=C(NCCNc1nccc(-c2c(-c3cccc(O)c3)nc3sccn23)n1)c1cc(N2CCOCC2)cc(C(F)(F)F)c1 | 94.8%
N#CC(C#N)N=Nc1ccc(Cl)cc1Cl | 58.8%
Cn1c2c(Cl)c(Cl)ccc2c2c(C#N)c[nH]c(=O)c21 | 111%
CCCC1CCC(=C2C(=O)CCC2=O)O1 (stereo not given) | 88.7%
COc1cc(-c2cc(-c3ccc(Nc4nc(Nc5ccccc5)nc(Nc5ccc(Cl)cc5)n4)cc3)nc(N)n2)cc(OC)c1OC | 90.7%
Cc1[nH]n(C(N)=S)c(=O)c1N=Nc1ccc(S(=O)(=O)Nc2ccncn2)cc1 | 86.4%
CS(=O)(=O)c1ccc(-c2nc3cc(Cl)ccc3n2CC(=O)N/N=C/c2ccc(Cl)cc2)cc1 | 96.6%
COC1=CC(c2ccc[nH]2)=N/C1=C\c1[nH]c(C)c(C(=O)CCC(=O)Oc2ccc3c(c2)CCC2C3CC[C@]3(C)C(=O)CC[C@@H]23)c1C (stereo not given in full) | 76.3%
COc1ccc(C2CC(c3cccc(Nc4ccnc5cc(Cl)ccc45)c3)=NN2c2ccc(Cl)cc2)cc1 (stereo not given) | 64%
COc1cc(C2C3=C(COC3=O)N(CCO)c3cc4c(cc32)OCCO4)cc(OC)c1OC (stereo not given) | -64.5% (active)
FC(F)(F)c1ccc2c(c1)Sc1ccccc1N2 | 102%
O=S(=O)(NCCNc1cc(-c2cn(-c3ccccc3)nc2-c2cccc(O)c2)ccn1)c1ccc(C(F)(F)F)cc1 | 21.6%
